Results filed as inconclusive are left out. A call without a number means that no potency is given here. Activity calls are given as the source filed them. Calls come from the whole dose curve; as a rule, active = well fitted inhibition curve with a large enough effect; inconclusive = small, poorly fitted or top-dose-only effect; inactive = flat fitted curve, though single readings scatter. Where a SMILES comes first, the peptide text is derived from it. [ ]: non-standard residue; d: D form. pGlu = O=C1CC[C@@H](C(=O)O)N1
Target: Voltage-gated inwardly rectifying potassium channel KCNH2 (Homo sapiens) (UniProt Q12809)
Sequence (Q12809 whole entry, looked up): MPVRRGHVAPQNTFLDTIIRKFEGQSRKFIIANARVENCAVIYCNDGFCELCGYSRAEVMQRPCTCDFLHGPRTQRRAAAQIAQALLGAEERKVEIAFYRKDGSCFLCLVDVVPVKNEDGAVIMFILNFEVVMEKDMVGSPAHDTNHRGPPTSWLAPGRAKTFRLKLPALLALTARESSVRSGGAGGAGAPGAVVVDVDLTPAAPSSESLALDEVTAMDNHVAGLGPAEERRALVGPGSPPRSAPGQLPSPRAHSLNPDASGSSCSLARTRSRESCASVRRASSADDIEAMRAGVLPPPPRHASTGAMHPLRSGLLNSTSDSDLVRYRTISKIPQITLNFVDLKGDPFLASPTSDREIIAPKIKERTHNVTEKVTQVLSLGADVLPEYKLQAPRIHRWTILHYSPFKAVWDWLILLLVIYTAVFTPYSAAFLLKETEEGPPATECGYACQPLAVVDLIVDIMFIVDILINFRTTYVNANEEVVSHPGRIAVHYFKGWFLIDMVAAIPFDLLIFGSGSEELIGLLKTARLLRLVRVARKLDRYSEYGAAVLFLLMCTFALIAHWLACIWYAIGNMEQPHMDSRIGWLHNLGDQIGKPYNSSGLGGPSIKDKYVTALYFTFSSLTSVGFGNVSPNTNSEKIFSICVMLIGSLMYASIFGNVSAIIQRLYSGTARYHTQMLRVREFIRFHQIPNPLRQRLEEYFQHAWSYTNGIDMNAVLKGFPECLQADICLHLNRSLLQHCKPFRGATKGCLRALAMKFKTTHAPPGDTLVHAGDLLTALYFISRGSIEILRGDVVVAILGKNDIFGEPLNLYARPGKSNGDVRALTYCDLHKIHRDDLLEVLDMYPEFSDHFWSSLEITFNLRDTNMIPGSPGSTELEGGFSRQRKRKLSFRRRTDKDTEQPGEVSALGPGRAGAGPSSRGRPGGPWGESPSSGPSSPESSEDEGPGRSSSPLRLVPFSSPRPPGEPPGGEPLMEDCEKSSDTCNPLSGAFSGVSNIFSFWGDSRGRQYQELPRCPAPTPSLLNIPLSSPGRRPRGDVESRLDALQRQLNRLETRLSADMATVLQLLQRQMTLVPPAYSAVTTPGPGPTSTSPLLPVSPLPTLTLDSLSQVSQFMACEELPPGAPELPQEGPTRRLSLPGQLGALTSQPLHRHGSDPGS
Test: qHTS Assay for Small Molecule Inhibitors of the Human hERG Channel Activity (AID 588834);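 note: lower thallium flux fluorescence means stronger hERG block; nearly all actives have a fitted effect of over 50% in size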
Conditions: U2OS BacMam hERG, FluxOR thallium flux fluorescence; series mostly up to 46.1 µM
Summary of the method: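 Homogeneous FluxOR thallium flux assay using hERG-expressing U2OS cells (BacMam). Compound treatment about 10 minutes preceded stimulation; reduced fluorescence taken as channel block.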
Potency is the fitted concentration of half-maximal effect.

Row | Structure (SMILES) | Potency
1 | COC1=C(OC)C(=O)C(C/C=C(\C)CC/C=C(\C)CC/C=C(\C)CC/C=C(\C)CC/C=C(\C)CC/C=C(\C)CC/C=C(\C)CC/C=C(\C)CC/C=C(\C)CCC=C(C)C)=C(C)C1=O | inactive
2 | CCN1C(=O)NC(c2ccccc2)C1=O (stereo not drawn) | inactive
3 | NC(N)=NCC1COc2ccccc2O1 (stereo not drawn) | inactive
4 | CC(C)(C)CC(C)(C)c1cc(Cc2cc(C(C)(C)CC(C)(C)C)cc(-n3nc4ccccc4n3)c2O)c(O)c(-n2nc3ccccc3n2)c1 | inactive
5 | CC1CC(O)CC(C)(C)C1 (stereo not drawn) | inactive
6 | COC(=O)[C@H]1[C@H]2C[C@@H]3c4[nH]c5cc(OC)ccc5c4CCN3C[C@H]2C[C@H](OC)[C@@H]1OC | 4.47 µM (active)
7 | CCCCC/C=C\CCC(=O)N[C@H]1[C@H](Oc2c3cc4cc2Oc2ccc(cc2Cl)[C@@H](O[C@@H]2O[C@H](CO)[C@@H](O)[C@H](O)[C@H]2NC(C)=O)[C@@H]2NC(=O)[C@H](NC(=O)[C@@H]4NC(=O)[C@H]4NC(=O)[C@@H](Cc5ccc(c(Cl)c5)O3)NC(=O)[C@H](N)c3ccc(O)c(c3)Oc3cc(O)cc4c3)c3ccc(O)c(c3)-c3c(O[C@H]4O[C@H](CO)[C@@H](O)[C@H](O)[C@@H]4O)cc(O)cc3[C@@H](C(=O)O)NC2=O)O[C@H](CO)[C@@H](O)[C@@H]1O | inactive
8 | O=C1c2ccccc2C(=O)C1c1ccc(F)cc1 | inactive
9 | CO/N=C(\C(=O)N[C@@H]1C(=O)N2C(C(=O)O)=CCS[C@H]12)c1csc(N)n1 | inactive
10 | CC(CN1c2ccccc2Sc2cccnc21)N(C)C (stereo not drawn) | 0.891 µM (active)
11 | OCCCNc1ccccc1 | inactive
12 | CC1(C)[C@@H]2CC[C@@]1(C)[C@H](OC(=O)CSC#N)C2 | inactive
13 | Cc1cc(=O)c(C(=O)N[C@@H](C(=O)N[C@@H]2C(=O)N3C(C(=O)O)=C(CSc4nnnn4C)CS[C@H]23)c2ccc(O)cc2)c[nH]1 | inactive
14 | O=C(NNCS(=O)(=O)O)c1ccncc1 | inactive
15 | O=C(O)[C@@H]1C[C@H](CP(=O)(O)O)CCN1 | inactive
16 | COc1ccc(C[C@H](C)NC[C@@H](O)c2ccc(O)c(NC=O)c2)cc1 | 14.1 µM (active)
17 | CC[C@H]1OC(=O)C[C@@H](O)[C@H](C)[C@@H](O[C@@H]2O[C@H](C)[C@@H](O[C@H]3C[C@@](C)(O)[C@@H](O)[C@H](C)O3)[C@H](N(C)C)[C@H]2O)[C@@H](CC=O)C[C@@H](C)C(=O)/C=C/C(C)=C/[C@@H]1CO[C@@H]1O[C@H](C)[C@@H](O)[C@@H](OC)[C@H]1OC | inactive
18 | COc1cc(C)c(/C=C/C(C)=C/C=C/C(C)=C/C(=O)O)c(C)c1C | inactive
19 | CCN(CC)CCCC(C)Nc1cc(/C=C/c2ccccc2Cl)nc2cc(Cl)ccc12 (stereo not drawn) | 14.1 µM (active)

Row | Structure (SMILES) | Potency
20 | CCN(CC)CCOCCOC(=O)C(CC)(CC)c1ccccc1 | 14.1 µM (active)
21 | O=C1CCC(=O)N1CO | inactive
22 | c1ccc2c(c1)Sc1ccccc1N2CCN1CCCC1 | 15.8 µM (active)
23 | CCCCCCCCCCCC(=O)OCC(O)CO (stereo not drawn) | inactive
24 | CC[C@H](C)[C@H](NC(=O)[C@H](Cc1ccccc1)NC(=O)[C@H](C)NC(=O)[C@H](CC(=O)O)NC(=O)[C@H](CCCCN)NC(=O)[C@H](CO)NC(=O)[C@@H]1CCCN1C(=O)[C@@H]1CCC(=O)N1)C(=O)NCC(=O)N[C@@H](CC(C)C)C(=O)N[C@@H](CCSC)C(N)=O ([pGlu]PSKDAFIGLM-NH2) | inactive
25 | Cc1c(O)c(=O)ccn1C | inactive
26 | OC/C=C/c1ccccc1 | inactive
27 | COC1[C@@H](O[C@@H]2O[C@H](C)[C@@H](O[C@H]3C[C@@](C)(O)[C@H](OC(=O)CC(C)C)[C@H](C)O3)[C@H](N(C)C)[C@H]2O)[C@@H](CC=O)C[C@@H](C)[C@@H](O)/C=C/C=C/C[C@@H](C)OC(=O)C[C@H]1OC(C)=O (stereo partly drawn) | inactive
28 | O=C(O)[C@H]1C(=CCO)O[C@H]2CC(=O)N12 | inactive
29 | CCOC(=O)c1c[nH]c2cc(OCC(C)C)c(OCC(C)C)cc2c1=O | inactive
30 | CO[C@H]1C[C@H](O[C@@H]2/C(C)=C/C[C@@H]3C[C@@H](C[C@]4(CC[C@H](C)[C@@H](C5CCCCC5)O4)O3)OC(=O)[C@@H]3C=C(C)/C(=N/O)[C@H]4OC/C(=C\C=C\[C@@H]2C)[C@]43O)O[C@@H](C)[C@@H]1O | inactive
31 | CNC(=O)C[C@@H](N)C(=O)N[C@@H](C(=O)N[C@@H]1C(=O)N2[C@@H]1SC(C)(C)[C@@H]2C(=O)O)c1ccc(O)cc1 | inactive
32 | O=C1N=C2SCCN2C(=O)C1Cc1ccc(Cl)cc1 (stereo not drawn) | inactive
33 | CO[C@H]1O[C@@H]2O[C@@]3(C)CC[C@H]4[C@H](C)CC[C@@H]([C@H]1C)[C@@]24OO3 | inactive
34 | CC[C@@H](C(=O)[C@@H](C)[C@@H](O)[C@H](C)[C@@H]1O[C@@H]([C@@H](CC)C(=O)O)CC[C@@H]1C)[C@H]1O[C@]2(C=C[C@@H](O)[C@]3(CC[C@@](C)([C@H]4CC[C@](O)(CC)[C@H](C)O4)O3)O2)[C@H](C)C[C@@H]1C | inactive
35 | CC(=O)c1ccc2c(c1)N(CCCN1CCN(CCO)CC1)c1ccccc1S2 | 7.08 µM (active)
36 | CN1CCC(OC(=O)C(Oc2ccc(Cl)cc2)Oc2ccc(Cl)cc2)CC1 | 1 µM (active)
37 | CCCOC(=O)c1ccccc1O | inactive
38 | O=C(O)CC/C=C\CC[C@@H]1[C@@H](N2CCCCC2)[C@@H](O)C[C@@H]1OCc1ccc(-c2ccccc2)cc1 | 0.501 µM (active)

— PubChem BioAssay (NCATS)
